Screening data from PubChem.
HIF-2a inh – HIF-2a reporter inhibitors, primary screen, luminescence, 786-0 RCC cells. AID 624352, 2012. 786-0 RCC cells HIF-2a reporter, luciferase luminescence, overnight. inhibition, % at 18.8 µM. 0.72% of 360,000 active;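 active = inhibition of the luminescence signal of 40% or more relative to plate controls, in a single-dose primary screen at 18.75 µM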
TROY signal inh – inhibitors of TROY-driven NF-kB signaling, primary screen, Q293 LMP1-TROYcd cells, NF-kB luciferase, uHTS; Q293 LMP1-TROYcd NF-kB luciferase reporter, 4 h; inhibition, % at 10 µM; 0.98% of 360,000 active; AID 1347056, 2019;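 active = compounds whose plate-normalised and pattern-corrected inhibition of the luciferase reporter signal at the single screening dose is 50% or more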
Peg3 promoter – Peg3 promoter-driven luciferase inhibitors, primary screen, cell-based, HeLa, luciferase luminescence. inhibition, % at 20 µM. HeLa PEG-Prom luciferase reporter, overnight. 1.7% of 360,000 active. AID 588405, 2011;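 active = inhibition of at least 50% at 20 µM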
KKLEB tox – cytotoxicity in KKLEB CF airway cells, primary screen, cytotoxicity control for CF NF-kB inhibitor project, cell-based, uHTS, fluorescence assay plates. 0.36% of 360,000 active. activity change (cytotoxicity), % at 5 µM. KKLEB CF airway cells viability, ATPlite luminescence, overnight; stronger effect = lower value; cells stimulated with P. aeruginosa culture filtrate;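 active = corrected activity change at or below -50% at 5 µM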
TWEAK Fn14 block – inhibitors of TWEAK-Fn14 signaling, primary screen, luciferase reporter cells, uHTS; TWEAK-stimulated Fn14 reporter cells, luciferase luminescence, 8 h; inhibition, % at 10 µM; 2% of 360,000 active; AID 1159606, 2016; in the data active = inhibition above about 50%
CF NFkB inh – inhibitors of PAF-induced NF-kB signaling, primary screen, cell-based, GFP fluorescence, uHTS | 0.86% of 360,000 active | inhibition, % at 5 µM | KKLEB NF-kB-GFP reporter, GFP fluorescence overnight | AID 588850, 2011;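 active = at least 50% inhibition at 5 µM, scaled per plate between neutral and stimulator controls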;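 also: PAF is a Pseudomonas aeruginosa culture filtrate used as stimulus; plate controls were PAF-stimulated DMSO wells for no effect and unstimulated DMSO wells for full effect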
The depositor's hits bear a star; . = not tested or not shown. Most compounds without a hit are left out; they make up all but 4% or so of the library.

SMILES	HIF-2a inh	TROY signal inh	Peg3 promoter	KKLEB tox	TWEAK Fn14 block	CF NFkB inh
CC(=O)C1CCC2C3CCC4=CC(=O)C=CC4(C)C3C(=O)CC12C (stereo not given)	5	-6	15	-10	-8	5
Cc1cc(C(=O)Nc2ccccc2N2CCOCC2)ccc1[N+](=O)[O-]	16	0	13	16	-17	-4
CC(C)n1cc(CN2CCCC(C(=O)Nc3cccc(-c4cc5ccccc5[nH]4)c3)C2)cn1 (stereo not given)	7	-5	97*	-13	11	26
COc1ccc(OC)c2[nH]c(C(=O)N/N=C/c3ccccc3O)cc12	3	8	63*	-20	14	-2
Cn1c(CNC(=O)c2ccc3c(c2)OCO3)nnc1SCC(=O)Nc1ccc(F)cc1F	-4	-8	-19	2	-4	-9
CC1C(c2ccccc2)N(C)C(c2ccccc2)C(C)C1(O)C#Cc1ccccc1 (stereo not given)	0	2	62*	-18	10	25
Cc1ccc(-c2ccc(=O)n(Cc3cc(C)ccc3C)n2)cc1	24	7	36	-6	8	23
COc1ccc(C(=O)N/C(=C/c2cccs2)c2nc3ccccc3[nH]2)cc1OC	-12	-1	-7	-2	-12	-10
COCCNc1nc(-c2cc(F)ccc2C)c2sc(-c3ccccc3)cc2n1	-18	-15	12	-16	-22	41
C/C=C/c1cccc(-c2nc(C(=O)NC3CCC3)cc3c2[C@@H](CCO)N(S(=O)C(C)(C)C)C3)c1 (stereo not given in full)	8	2	14	8	-14	-16
Cc1ccc2nc(NC(=O)c3ccccc3F)sc2c1	-69	8	-16	-22	69*	20
O=C1C(Cl)=C(NCCc2ccccc2)C(=O)N1CCc1ccccc1	-168	-22	-110	0	-13	0
O=C(Nc1nc2ccc(F)cc2s1)c1ccc([N+](=O)[O-])o1	-177	-12	67*	-62*	38	81*
CCOC(=O)C(=NC(C)CC)NNc1cccc(C(F)(F)F)c1 (stereo not given)	0	0	0	6	58*	3
CC(C)(C)S(=O)(=O)/C(C#N)=C/c1cccn1S(=O)(=O)c1ccccc1	2	4	-14	12	-11	-20
c1ccc(C[n+]2ccc3ccccc3c2)cc1	9	-9	10	5	14	12
COc1ccc(NS(=O)(=O)c2cc(NC(=O)c3nn(C)c(=O)c4ccccc34)ccc2OC)cc1	10	-9	22	-8	53*	-42
O=C(O)COc1ccccc1/C=N/Nc1ccc(S(=O)(=O)N2CCOCC2)cc1[N+](=O)[O-]	18	-5	68*	8	-19	-8
O=C1Nc2cc(C(=O)NCCN3CCCCCC3)ccc2S/C1=C/c1ccccc1F	-11	-3	99*	-9	0	4
Cc1ccc(-n2c(O)c(/C=N/Nc3ccc(S(=O)(=O)N4CCOCC4)cc3[N+](=O)[O-])c3ccccc3c2=O)c(C)c1	4	42	38	-50	82*	43
Cc1ccc(NC(=O)C(C)N2C(=O)c3ccccc3C2=O)cc1S(=O)(=O)N1CCOCC1 (stereo not given)	10	64*	-11	3	17	17
CC(C)NC(=O)C1(C)CSCC(=O)N1CCCN1CCOCC1 (stereo not given)	0	.	.	.	.	.
CCN1CCN(C(=O)CN2C(=O)c3ccccc3S2(=O)=O)CC1	-124	62*	-114	3	28	-18
CC(/C=C1\SC(=S)N(NC(=O)c2ccc(C)cc2)C1=O)=C\c1ccccc1	-6	-18	-4	-7	-2	-14
CS(=O)(=O)c1ccc(Sc2nc3ccccc3s2)c([N+](=O)[O-])c1	4	38	41	-45	99*	54*
SMILES	HIF-2a inh	TROY signal inh	Peg3 promoter	KKLEB tox	TWEAK Fn14 block	CF NFkB inh
CCOc1ccc(N(CC(=O)NC2CC3CCC2C3)S(=O)(=O)c2ccccc2)cc1 (stereo not given)	6	-3	21	-9	56*	16
Cc1ccc(S(=O)(=O)NCC(=O)OCc2cc(=O)oc3cc(C)ccc23)cc1	-14	2	-6	7	7	-14
Cc1ccc(O)c(N=Cc2cc(Cc3ccccc3)cc([N+](=O)[O-])c2O)c1	-19	52*	-3	41	4	17
CC1=C(C#N)C(=O)NC(=O)/C1=C/c1ccc(-c2ccc(S(N)(=O)=O)cc2)o1	19	12	6	-10	2	2
COc1ccc(C(=O)c2sc(Nc3ccccc3)nc2N)cc1OC	-74	30	78*	-7	54*	50
CCN1C(=O)[C@H]2[C@@H](c3ccc(C)cc3)N[C@]3(CCCN(Cc4ccc(Cl)cc4)C3=O)[C@H]2C1=O	-5	-7	-4	2	4	-28
CCCCCCCCN1C(=O)[C@H](CC(=O)N2CCN(C(=O)C3CC3)CC2)C[C@@]2(C(=O)OC)CC(C)(C)CC=C12	-7	.	.	.	.	.
COc1cc2cnc(-c3ccccc3)c(-c3ccc(C(F)(F)F)cc3)c2cc1OC	-58	2	64*	1	-43	19
COC(=O)c1cc(N=CC2=C(O)CC(C)(C)CC2=O)cc(C(=O)OC)c1	13	4	8	-18	2	21
CSC1=NC=C(C#N)C2=NC(c3ccc(Cl)cc3)NN12 (stereo not given)	-83	-1	-68	-3	5	-29
CCCCCCN1C[C@H](n2cc(-c3ccc(F)cc3)nn2)[C@@H](O)C[C@@H]1c1ccc(Cl)cc1	4	-1	98*	-7	16	27
O=C(/C(=C/O)N=Nc1ccccc1Cl)c1ccccc1	-9	52*	22	-19	58*	37
CCc1c(C)nc(N2CCN(c3ccc(OC)cc3)CC2)[nH]c1=O	10	-9	-14	-7	2	2
